Most compounds without a hit are left out; they make up all but 7.4% or so of the library.
SMN2 splice enh: SMN2 splice variant enhancement. HEK293 SMN2-luciferase splicing reporter, luminescence, 30-36 h. Potency, µM (doses to about 46.1 µM), inactives show at the top dose activity change, positive = activation, usual class: activators. 210,000 compounds, 2.8% hits. AID 1458; also: % of control where 0% means no effect; nearly all actives have a fitted effect of over 55% in size
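HEK293 cells carry an SMN2 minigene-luciferase reporter in which exon 7 inclusion puts luciferase in frame. Cells were seeded at 2000 cells/well, attached for 10-12 hours, then exposed to compounds for 30-36 hours at 37C before ONE-Glo luminescence.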
ELG1 genotox: genotoxicity induction in ELG1-luciferase HEK293T cells; HEK293T ELG1-luciferase reporter, luminescence, 16 h; Potency, µM (highest dose often 46 µM), inactives show top-dose activity change, positive = activation, usual class: activators; 330,000 compounds, 1.3% hits; also: % of control where 0% means no effect; nearly all actives have a fitted effect of over 60% in size
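16 hr compound incubation (37 °C, 5% CO2) of HEK293T cells carrying luciferase-tagged ELG1; luciferase then measured by ONE-Glo luminescence after 30 min at RT.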
NPC1 prom act: NPC1 promoter activation | Huh7 NPC1 promoter luciferase reporter, 24 h | Potency, µM (top dose mostly 9.22 µM), for the others: at the top dose activation, usual class: activators | 320,000 compounds, 2.4% hits | AID 485313; also: % of control where 0% means no effect; nearly all actives have a fitted effect of over 60% in size
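Luminescence from an NPC1 promoter-driven luciferase reporter in stably transfected Huh7 cells was measured after 24 h compound treatment at 37 °C, followed by 10 min ambient incubation with luciferase detection reagent.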
Rab9 prom act: Rab9 promoter activation | Potency, µM (doses to about 9.22 µM), for the others: at the highest dose activation, negative = inhibition, hits mostly activators | Huh7 Rab9 promoter-luciferase reporter, luminescence, 24 h | 320,000 compounds, 2.8% hits | AID 485297; also: % of control where 0% means no effect; nearly all actives have a fitted effect of over 60% in size
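Rab9 promoter-driven luciferase in stably transfected Huh7 cells; 1500 cells/well rested 2 h, exposed to compound in DMSO for 24 h at 37 °C, 5% CO2. Luminescence read 10 min after adding luciferase reagent at ambient temperature.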
FLuc modulator: counter-screen for miR-21 project: firefly luciferase inhibitors or activators | purified FLuc, Km substrates, luminescence inhibition | Potency, µM (titrated, usually from 57.5 µM), inactives show top-dose activity change, negative = inhibition, hits mostly inhibitors | 360,000 compounds, 6.9% hits;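 also: plate controls were vehicle for no effect and reference inhibitor for full effect; nearly all actives have a fitted effect of over 55% in size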
Target sequence (P08659 whole entry, looked up): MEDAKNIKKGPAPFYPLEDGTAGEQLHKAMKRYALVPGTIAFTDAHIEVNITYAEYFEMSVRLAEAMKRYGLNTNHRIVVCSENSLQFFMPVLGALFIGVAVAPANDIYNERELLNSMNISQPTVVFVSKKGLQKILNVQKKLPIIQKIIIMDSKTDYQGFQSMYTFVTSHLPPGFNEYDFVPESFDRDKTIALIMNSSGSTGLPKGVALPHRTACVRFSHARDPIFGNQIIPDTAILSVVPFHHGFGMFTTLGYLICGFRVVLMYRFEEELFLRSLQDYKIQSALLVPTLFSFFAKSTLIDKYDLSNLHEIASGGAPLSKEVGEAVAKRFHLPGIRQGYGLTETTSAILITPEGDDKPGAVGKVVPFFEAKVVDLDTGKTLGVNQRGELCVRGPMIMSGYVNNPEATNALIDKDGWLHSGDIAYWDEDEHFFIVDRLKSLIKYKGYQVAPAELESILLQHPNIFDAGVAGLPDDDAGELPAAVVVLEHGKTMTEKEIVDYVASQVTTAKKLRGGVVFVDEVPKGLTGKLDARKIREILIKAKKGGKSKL
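Biochemical qHTS of compounds, final roughly 60 µM downward over six points, against 10 nM purified firefly luciferase using Km concentrations of substrates (10 uM D-luciferin, 10 uM ATP) in Tris acetate pH 7.5 buffer; luminescence output.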
Active calls of the source: *; ? = inconclusive; / = no result given; [ ] = another dose, or the depositor's remark. Calls follow the shape of the dose curve; as a rule, active = well fitted curve in the direction sought with a large enough effect; inconclusive = small, poorly fitted or top-dose-only effect, or another doubt; inactive = no such curve, though single readings can be large; an effect the other way counts as inactive or inconclusive. Potency is read from the fitted curve at half-maximal effect.

SMILES	SMN2 splice enh	ELG1 genotox	NPC1 prom act	Rab9 prom act	FLuc modulator
CCS(=O)(=O)c1ncc(Cl)c(C(=O)N2CCN(c3cccc(Cl)c3)CC2)n1	-83%	/	/	/	/
Cc1cc(C)c2oc(C(=O)Nc3sc4c(c3C(=O)NCc3ccco3)CCCC4)cc(=O)c2c1	4%	/	/	/	-1%
COc1ccc(C(=O)Nc2ccc(NC(=O)c3ccco3)c(Cl)c2)cc1OC	-17%	0%	-3%	4%	-3%
CCOC(=O)c1cc(C(=O)Nc2cccc(C)c2)nn1C	13µM*	?	1.6µM*	1.4µM*	4.8µM*
O=C(O)C(S)[C@@H](S)C(=O)O (stereo partly drawn)	-12%	/	/	/	/
Oc1ccc(Cl)cc1-c1cc(-c2ccccc2)n[nH]1	16%	12%	-7%	-4%	?
CS(=O)(=O)c1ccc(CNC(=O)[C@H]2C[C@@H]2[C@H](NP(=O)(c2ccccc2)c2ccccc2)c2ccccc2)cc1	-1%	/	/	/	/
CC(=O)c1c(C)[nH]c(C(=O)Nc2nccs2)c1C	13µM*	?	?	2.8µM*	24µM*
Cn1ccc(NC(=O)Nc2ccc(Cl)cc2Cl)n1	14µM*	?	?	?	15µM*
O=C(N/N=C/c1ccc(Br)s1)c1c[nH]c2ccccc12	8.9µM*	3%	3.5µM*	2.8µM*	21µM*
c1ccc(-c2ccc3c(c2)NCCN3)cc1	/	11%	?	-1%[1.84 µM]	13µM*
CC12CC[C@@](C(=O)O)(C(=O)C1=O)C2(C)C	4%	/	/	/	/
O=C(NCCN1CCOCC1)c1ccc(-c2ccccc2)cc1	8%	16%	6%	5%	-23%
CN(C)CCNC(=O)CCCn1c(=O)c2cccn2c2ccccc21	/	/	/	/	15µM*
Cc1ccsc1/C=N/NC(=O)Nc1ccccc1	16µM*	?	3.2µM*	1.6µM*	2.7µM*
CC(C)(C)n1ncc2c(=O)n(CC(=O)c3ccc(Cl)cc3)cnc21	18µM*	18%	2.8µM*	3.2µM*	7.6µM*
CC(=O)c1cccc(N=Nc2c(-c3ccccc3)[nH]n(-c3ccccc3)c2=O)c1	-16%	-8%	-7%	-7%	?
O=C(NNC(=S)Nc1ccccc1)c1cc(-c2cccnc2)nc2ccccc12	22%	-3%	-1%	16%	13µM*
CC(C)(C)c1ccc(/C=C/C(=O)N2CCOCC2)cc1	3.2µM*	?	?	?	11µM*
COc1ccc(C(=O)n2c(SC)nc3cc4c(cc32)OCCO4)cc1	9%	?	17%	29%	19µM*
COc1ccc(OC)c(NC(=O)c2cccc(NC(=O)c3ccccc3)c2)c1	/	-3%	-1%	19%	17µM*
COc1ccc(-c2cc3cc(OC)c(OC)cc3c(C)n2)cc1C	/	0%	2%	-1%	17µM*
CC(=O)N1CCCC1c1nc2ccccc2n1Cc1cccc(Cl)c1 (stereo not drawn)	/	/	/	/	3%
O=C(CN1C(=O)NC2(CCCC2)C1=O)Nc1nc2ccccc2s1	/	21%	11%	2%	?
CN(C)c1ccc(N=Nc2ccccc2C(=O)OCC(=O)N(C)c2ccccc2)cc1	?	-2%	24%	23%	1.3µM*
SMILES	SMN2 splice enh	ELG1 genotox	NPC1 prom act	Rab9 prom act	FLuc modulator
CCC(=O)Nc1cnc(NC(=O)c2cccc(F)c2)cc1C	11µM*	?	1.6µM*	0.71µM*	9.5µM*
Cn1ncc2c1ncn1nc(COc3ccc4ccccc4c3)nc21	-4%	-1%	10%	13%	-13%
CCOC(=O)C1C(=O)C=C(c2ccc(C)cc2)CC1c1ccco1 (stereo not drawn)	-3%	0%	2%	18%	12µM*
CC(C)CSc1ncnc2c1oc1nc3c(cc12)COC(C)(C)C3	?	13%	14%	14%	?
CCOc1ccc(Nc2nc3c(S(=O)(=O)c4ccc(CC)cc4)nnn3c3ccc(Cl)cc23)cc1	5%	/	/	/	2%
COC(=O)/C=C1/SC(=NC(=O)c2ccc(OC)cc2)NC1=O	/	3%	0%	1%	27µM*
O=C(COC(=O)c1cc(-c2ccccc2)nc2ccccc12)c1ccc(Br)cc1	-3%	/	/	/	-13%
CC(=O)n1c2ccccc2c2nc3ccccc3nc21	/	?	3.2µM*	2.8µM*	?
COc1ccc(NC(=O)NCc2ccc(Cl)cc2)cc1	/	15%	-6%	2%	-1%
Cc1ccc(-c2nc3nc4ccccc4nc3n2Cc2ccco2)cc1	8.9µM*	2.9µM*	4%	12%	11µM*
O=C(CSc1nnc2sc3ccccc3n12)c1ccco1	11µM*	?	23%	?	11µM*
O=c1cc(-c2ccccc2)[nH]n1-c1nc2ccccc2s1	-1%	8%	12%	8%	17µM*
COc1ccc(OC)c(NC(=O)c2cn3c4c(ccc(Cl)c4c2=O)OC(C)C3)c1 (stereo not drawn)	/	/	/	/	4%
COc1ccc(Cc2nc(-c3ccncc3)no2)cc1	/	8%	2%	-14%	?
CNC(=O)COc1ccccc1C(=O)Nc1ccc2c(c1)oc1ccccc12	-12%	1%	-18%	-38%	3.8µM*
CCc1cc2c(=O)[nH]c(CC(N)=O)nc2s1	-7%	-2%	-2%	-6%	2%
O=C1c2ccccc2NC(c2ccc(Br)o2)N1O (stereo not drawn)	/	11%	20%	17%	-30%

Bioassay records deposited in PubChem BioAssay by National Center for Advancing Translational Sciences (NCATS).
